Data from ChEMBL document CHEMBL3988442, “University of Dundee, Small-Polar-MMV Screening Library” (2021).

Each compound was assayed against AMP-activated protein kinase, AMPK (Homo sapiens) (UniProt P54646+O43741+P54619+Q9UGJ0+Q9Y478+Q13131+Q9UGI9) (assay: AMP-dependent Kinase enzyme assay. An in vitro enzyme assay that detects ADP turnover that is directly proportional to AMPK activity. This uses naive AMPK that is activated during the assay with MK-8722). Settings: 30 µM.
Type: functional
Parameters: scale not given: direction of the effect not stated beside the values
Compound `CC(CN1CCOCC1)NC(=O)N1CCN(S(C)(=O)=O)CC1` (stereo not given) has a Percent Effect of 8.74%.
Work on `NCC(CO)Cc1cccc(OC(F)(F)F)c1` (stereo not given) yielded a Percent Effect of -3.22%.
`N[C@H]1CN(C(=O)c2ccc3[nH]c(CO)nc3c2)C[C@@H]1c1ccccc1` showed a Percent Effect of 3.57%.
`COC(=O)CC1CSCCN1C(=O)CCc1c(C)nn(C)c1C` (stereo not given) gave a Percent Effect of 5.71%.
For `COc1cccc(CCC(=O)Nc2ccn(C)n2)c1OC`, the Percent Effect was 10.3%.
In the case of `COc1ccc(CCCN(C)C(=O)c2cc(C(C)=O)c[nH]2)cc1OC`, the Percent Effect is reported as -2.16%.
With `O=C(NCc1cccnc1N1CCCCC1)c1ccc2[nH]nnc2c1` the Percent Effect was -9.59%.
In the case of `Cc1cc(-c2cnc(N3CCC(C(N)=O)CC3)nc2C(C)C)on1`, the Percent Effect is reported as 21.5%.
`CCc1nc(C2CCCN2Cc2ncc(C)c(OC)c2C)no1` (stereo not given) gave a Percent Effect of 0.391%.
`O=S(=O)(c1cn[nH]c1)N1CCCC(O)(CN2CCOCC2)CC1` (stereo not given) showed a Percent Effect of 13.3%.
`O=S(=O)(c1cn[nH]c1)N1CCC(O)(CN2CCOCC2)C1` (stereo not given) was tested, and the Percent Effect was 3.92%.
In the case of `COc1cccnc1NC(=O)COC1CCCC1`, the Percent Effect is reported as 8.7%.
`OCCC1(NCc2ccc(-n3cccn3)cc2)CCOCC1` was tested, and the Percent Effect was -4.22%.
For `CCC(=O)Nc1cccc(OCC(=O)N2CC=CC2C(C)C)c1` (stereo not given), the Percent Effect was -4.81%.
`Cc1noc(C2CCN(Cn3cc(Br)cn3)CC2)n1` showed a Percent Effect of 18.3%.
In the case of `Cc1cnn(CCCNC(=O)NCCC(=O)Nc2ccccc2)c1`, the Percent Effect is reported as 11.1%.
With `CCC(NC(=O)C(C)C)c1ccccc1C` (stereo not given) the Percent Effect was 8.49%.
Compound `CCn1nc(C(C)C)cc1C(=O)NCC1CCCN(c2ccccn2)C1` (stereo not given) has a Percent Effect of 6.64%.
In the case of `Oc1cc(C2CCCCN2Cc2cccs2)nc(-c2ccncc2)n1` (stereo not given), the Percent Effect is reported as 1.11%.
With `CC(C)CNC(=O)c1sccc1-n1cnnn1` the Percent Effect was 10.8%.
